Among the data in PubChem BioAssay are composite z-score, composite Z-score and z-score values, retold here.

Each structure is given as a SMILES string. The source made the active and inactive calls.

The target in one assay is Albumin (Bos taurus) (UniProt P02769). Kind of assay: compounds binding labelled BSA control protein – biochemical, small-molecule microarray, Alexa647 label, 635/667 nm fluorescence, artefact control for SMM control protein annotation, profiling panel (AID 1118).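 Further: score merges 667 nm emission intensity and signal-to-noise per printed compound spot.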 As to conditions: BSA-A647 binding, fluorescence 635 nm, higher = more signal.
Sequence of Albumin (Bos taurus) (P02769 whole entry, looked up): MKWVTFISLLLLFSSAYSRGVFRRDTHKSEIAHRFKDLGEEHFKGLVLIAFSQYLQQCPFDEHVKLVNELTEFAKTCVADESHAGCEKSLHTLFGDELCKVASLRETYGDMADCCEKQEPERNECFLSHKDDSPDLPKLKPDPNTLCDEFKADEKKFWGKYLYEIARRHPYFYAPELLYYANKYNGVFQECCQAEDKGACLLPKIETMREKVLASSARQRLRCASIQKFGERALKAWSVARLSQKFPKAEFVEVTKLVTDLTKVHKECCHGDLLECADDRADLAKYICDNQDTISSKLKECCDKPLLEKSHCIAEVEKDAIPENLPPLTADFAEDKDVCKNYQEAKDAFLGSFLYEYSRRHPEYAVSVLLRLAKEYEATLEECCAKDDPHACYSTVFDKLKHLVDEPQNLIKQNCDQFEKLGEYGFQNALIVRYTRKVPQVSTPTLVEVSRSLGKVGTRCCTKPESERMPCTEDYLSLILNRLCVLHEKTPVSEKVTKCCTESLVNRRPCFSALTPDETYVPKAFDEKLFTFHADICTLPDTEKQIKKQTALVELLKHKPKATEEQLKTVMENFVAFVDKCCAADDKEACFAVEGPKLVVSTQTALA
A short description of assay [1]: probe aXIP binding to arrayed compounds – biochemical, NeuroSMM set, 635/667 nm fluorescence, primary screen (AID 1119).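 Further: probe is the protein aXip251-270 applied at 1 µg/mL to compound-printed slides; binding of probe to printed compounds measured as 667 nm fluorescence plus signal to noise.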 To be noted: small-molecule microarray, higher = more signal, called active from +8 up or from −8 down.
Assay [2] is described as follows: probe aNOTCH3 binding on compound microarray – biochemical, small-molecule microarray, 635/667 nm fluorescence, primary screen (AID 1120).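 Further: probe is a biotin-tagged antibody raised against NOTCH3 rather than NOTCH3 protein; score merges spot fluorescence near 667 nm with spot signal to noise.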 As to conditions: higher = more signal.
The nature of assay [3]: probe aNOTCH2 binding on compound microarray – biochemical, small-molecule microarray, 635/667 nm fluorescence, primary screen (AID 1121).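 Further: score merges feature fluorescence read at 667 nm with its signal to noise.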 To be noted: higher = more signal.
Assay [4] concerns the target Carbonic anhydrase 2 (Homo sapiens) (UniProt P00918). Kind of assay: compounds binding carbonic anhydrase 2 – biochemical, small-molecule microarray, Alexa647-labelled CAII, profiling panel (AID 1122). As to conditions: CAII-A647 binding fluorescence, higher = more signal.
A short description of assay [5]: COS7 lysate on small-molecule microarray, probe aHis, 635 nm (AID 1123).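 Further: z-score combines 667nm fluorescence intensity with signal-to-noise per printed compound spot.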 To be noted: COS7 cell lysate, fluorescence, higher = more signal.
Assay [6] in a line: probe aLAP1 signal on lysate-treated microarray – cell lysate, small-molecule microarray, COS7 lysate, primary screen (AID 1124).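 Further: lysate comes from COS7 cells expressing LAP1 and is applied at 0.3 µg/mL; score merges spot fluorescence near 667 nm with signal-to-noise over triplicate slides.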 To be noted: probe aLAP1, fluorescence, higher = more signal.
Another assay has as its system Sam68 (KHDRBS1). Kind of assay: compounds binding KHDRBS1 protein – biochemical, small-molecule microarray, 635 nm fluorescence, primary screen (AID 1125).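 Further: score merges 667 nm channel intensity with signal to noise over triplicate slides.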 As to conditions: higher = more signal.
In assay [7] the test system is Chordin-like protein 2 (CHRDL2). Kind of assay: compounds binding chordin-like 2 – biochemical, small-molecule microarray, 635 nm fluorescence, primary screen (AID 1126).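 Further: printed compound slides probed with Chrdl2 protein at 4 µg/mL for 1 h at 4 C; score merges 667 nm emission intensity with signal to noise over three replicate slides.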 As to conditions: fluorescence 635 nm, higher = more signal.
The target of assay [8] is Concanavalin-A (Canavalia ensiformis) (UniProt P02866). Kind of assay: compounds binding concanavalin A lectin – biochemical, small-molecule microarray, Alexa647 label, 635 nm, artefact control for SMM control protein annotation, primary screen (AID 1127).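 Further: z combines 667 nm emission intensity with signal-to-noise across three replicate slides.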 As to conditions: ConA-A647 binding fluorescence, higher = more signal.
Sequence of Concanavalin-A (Canavalia ensiformis) (P02866 whole entry, looked up): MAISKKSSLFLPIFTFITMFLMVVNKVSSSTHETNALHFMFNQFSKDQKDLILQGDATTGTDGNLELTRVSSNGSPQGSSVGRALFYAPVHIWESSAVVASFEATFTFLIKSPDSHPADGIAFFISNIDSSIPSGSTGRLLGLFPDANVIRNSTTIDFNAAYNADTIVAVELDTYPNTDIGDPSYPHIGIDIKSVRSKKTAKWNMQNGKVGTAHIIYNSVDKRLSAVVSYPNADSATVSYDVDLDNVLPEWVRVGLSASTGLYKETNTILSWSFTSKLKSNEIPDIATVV
Assay [9] is described as follows: compounds binding Alexa647 anti-His antibody – biochemical, small-molecule microarray, 635 nm fluorescence, artefact control for SMM control protein annotation, primary screen (AID 1128).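 Further: score merges feature fluorescence with signal-to-noise for each printed compound spot.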 To be noted: higher = more signal.
The test system of assay [10] is Human papillomavirus type 1a E7 protein (residues 1-88). The experiment in a line: HPV1a E7 small-molecule binders, primary screen, biochemical, small-molecule microarray, residues 1-88, 635 nm (AID 1129). To be noted: small-molecule microarray binding, fluorescence 635 nm; higher = more signal.
The target of assay [11] is Focal adhesion kinase 1 (Homo sapiens) (UniProt Q05397). The experiment in a line: PTK2 protein binding on printed compound slides – biochemical, small-molecule microarray, 635/667 nm fluorescence, BSA, DTT, primary screen (AID 1130).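 Further: composite of spot emission at 667 nm and signal to noise over triplicate slides.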 As to conditions: 635 nm fluorescence, higher = more signal.
Sequence of Focal adhesion kinase 1 (Homo sapiens) (Q05397 whole entry, looked up): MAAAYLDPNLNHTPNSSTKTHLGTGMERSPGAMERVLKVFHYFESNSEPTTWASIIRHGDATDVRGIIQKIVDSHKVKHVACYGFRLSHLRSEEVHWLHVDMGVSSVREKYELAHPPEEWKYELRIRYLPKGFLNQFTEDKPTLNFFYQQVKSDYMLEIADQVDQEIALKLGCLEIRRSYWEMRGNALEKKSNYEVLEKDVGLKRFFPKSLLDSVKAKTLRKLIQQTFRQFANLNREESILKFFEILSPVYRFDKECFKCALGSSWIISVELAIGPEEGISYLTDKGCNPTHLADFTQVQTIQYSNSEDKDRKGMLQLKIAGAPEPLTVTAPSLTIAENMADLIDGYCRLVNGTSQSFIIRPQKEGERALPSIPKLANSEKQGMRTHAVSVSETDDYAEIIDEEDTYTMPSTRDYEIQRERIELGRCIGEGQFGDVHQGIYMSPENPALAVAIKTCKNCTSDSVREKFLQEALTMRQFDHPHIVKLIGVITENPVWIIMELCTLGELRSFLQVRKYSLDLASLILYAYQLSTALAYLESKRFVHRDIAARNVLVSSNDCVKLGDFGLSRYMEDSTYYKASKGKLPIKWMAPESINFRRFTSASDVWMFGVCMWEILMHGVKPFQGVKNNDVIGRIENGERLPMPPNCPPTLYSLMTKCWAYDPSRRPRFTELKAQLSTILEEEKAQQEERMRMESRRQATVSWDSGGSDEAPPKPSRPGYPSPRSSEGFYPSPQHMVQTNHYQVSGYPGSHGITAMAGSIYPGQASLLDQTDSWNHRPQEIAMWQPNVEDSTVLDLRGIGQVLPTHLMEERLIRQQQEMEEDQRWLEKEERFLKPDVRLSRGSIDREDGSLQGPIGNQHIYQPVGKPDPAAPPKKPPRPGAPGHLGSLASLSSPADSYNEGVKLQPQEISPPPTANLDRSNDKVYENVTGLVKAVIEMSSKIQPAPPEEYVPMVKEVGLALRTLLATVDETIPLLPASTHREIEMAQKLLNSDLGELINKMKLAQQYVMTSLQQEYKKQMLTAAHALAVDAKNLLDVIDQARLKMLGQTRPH
Assay [12] has as its system Fibrinogen (Alexa647-labelled). The experiment in a line: Alexa647-fibrinogen binding to printed small molecules – biochemical, small-molecule microarray, 635/667 nm fluorescence, artefact control for SMM control-protein annotation, profiling panel (AID 1131).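 Further: z-score merges 667 nm fluorescence with per-spot signal-to-noise over triplicate slides.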 As to conditions: fibrinogen-A647 binding fluorescence, higher = more signal.
For assay [13], the target named is Follistatin (Homo sapiens) (UniProt P19883). The experiment in a line: FST protein binding to printed compounds – biochemical, small-molecule microarray, 635/667 nm fluorescence, primary screen (AID 1132). As to conditions: 635 nm fluorescence, higher = more signal.
Sequence of Follistatin (Homo sapiens) (P19883 whole entry, looked up): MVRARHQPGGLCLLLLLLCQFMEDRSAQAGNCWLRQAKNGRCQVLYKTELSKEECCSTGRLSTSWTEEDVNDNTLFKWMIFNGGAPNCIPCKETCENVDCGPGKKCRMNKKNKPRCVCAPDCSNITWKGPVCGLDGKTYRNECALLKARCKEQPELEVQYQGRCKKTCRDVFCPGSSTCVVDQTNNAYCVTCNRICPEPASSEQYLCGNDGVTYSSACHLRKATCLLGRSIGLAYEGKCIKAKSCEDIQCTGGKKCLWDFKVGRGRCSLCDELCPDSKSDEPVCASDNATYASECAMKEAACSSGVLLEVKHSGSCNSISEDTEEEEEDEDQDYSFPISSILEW
In assay [14] the target is Fibroblast growth factor 2 (Homo sapiens) (UniProt P09038). The experiment in a line: basic fibroblast growth factor binding to printed compounds – biochemical, small-molecule microarray, 635/667 nm fluorescence, primary screen (AID 1133). As to conditions: FGF2, fluorescence 635/667, higher = more signal.
Sequence of Fibroblast growth factor 2 (Homo sapiens) (P09038 whole entry, looked up): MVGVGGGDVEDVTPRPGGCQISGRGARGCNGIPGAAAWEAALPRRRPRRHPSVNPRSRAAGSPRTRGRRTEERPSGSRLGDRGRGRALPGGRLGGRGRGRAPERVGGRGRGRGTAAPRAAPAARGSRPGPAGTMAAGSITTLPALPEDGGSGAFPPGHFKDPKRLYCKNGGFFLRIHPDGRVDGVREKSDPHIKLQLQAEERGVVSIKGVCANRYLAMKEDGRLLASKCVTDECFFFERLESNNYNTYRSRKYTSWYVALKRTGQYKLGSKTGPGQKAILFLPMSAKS
Assay [15] in a line: JC-1 mitochondrial potential readout, lung cancer cells – cell-based, A549, JC-1 fluorescence, basal, 24 h, 100 nL, profiling panel (AID 1138).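 Further: A549 lung adenocarcinoma cells under basal conditions with no added stimulus; test concentration not given here.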 As to conditions: higher = more signal.
The next assay deals with Lefty1. The experiment in a line: Lefty1 protein binding to printed compounds – biochemical, small-molecule microarray, 635/667 nm fluorescence, primary screen (AID 1139). As to conditions: fluorescence 635/667, higher = more signal.
Assay [16] deals with wheat germ agglutinin (Triticum aestivum), Alexa647-labelled. The experiment in a line: Alexa647-WGA lectin binding to printed small molecules – biochemical, small-molecule microarray, 635/667 nm fluorescence, artefact control for SMM control-protein annotation, profiling panel (AID 1140).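 Further: score merges 667 nm feature emission with signal to noise over triplicate slides.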 As to conditions: WGA-A647 binding, 635 nm fluorescence, higher = more signal.
Assay [17] has as its target Luciferin 4-monooxygenase (Photinus pyralis) (UniProt P08659). The experiment in a line: inhibition of purified Photinus pyralis luciferase – biochemical, luminescence, purified enzyme, 2006 set, primary screen (AID 1141).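 Further: cell-free assay with purified firefly luciferase at 100 ng per well in PBS; test concentration not given here.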 To be noted: purified firefly luciferase, SteadyGlo luminescence, 30 min; higher = more signal, called active from +8 up or from −8 down.

Sequence of Luciferin 4-monooxygenase (Photinus pyralis) (P08659 whole entry, looked up): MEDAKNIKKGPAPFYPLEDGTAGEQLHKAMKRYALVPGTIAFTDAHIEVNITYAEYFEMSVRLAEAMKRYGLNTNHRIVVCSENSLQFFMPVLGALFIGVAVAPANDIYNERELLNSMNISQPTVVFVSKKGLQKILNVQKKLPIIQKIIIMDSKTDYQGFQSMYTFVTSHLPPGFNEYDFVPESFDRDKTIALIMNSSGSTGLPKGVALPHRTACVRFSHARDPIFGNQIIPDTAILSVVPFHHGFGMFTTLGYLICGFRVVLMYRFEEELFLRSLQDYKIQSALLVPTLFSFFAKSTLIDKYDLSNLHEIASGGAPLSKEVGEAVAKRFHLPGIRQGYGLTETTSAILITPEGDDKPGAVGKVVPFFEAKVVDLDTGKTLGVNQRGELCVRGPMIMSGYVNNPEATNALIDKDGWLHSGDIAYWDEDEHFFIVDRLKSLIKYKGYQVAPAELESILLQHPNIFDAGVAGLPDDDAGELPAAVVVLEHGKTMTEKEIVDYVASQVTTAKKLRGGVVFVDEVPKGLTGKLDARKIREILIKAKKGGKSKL

Regarding `C=CCN1C(=O)[C@@]2(O[C@@H](CCn3cc(CCO)nn3)[C@H]([Si](C)(C)c3ccc(OC)cc3)[C@H]2C)c2cc(N3C(=O)c4cccc5cccc3c45)ccc21`, the composite z-score is 0.681 with Albumin (Bos taurus); -0.0299 in assay [2]; -0.0703 in assay [3]; 0.455 in assay [4]; 0.249 in [5]; 0.15 in [6]. Moreover, the composite z-score came to 0.966 in the assay on Sam68 (KHDRBS1); 0.0449 in assay [7]; 1.09 in assay [8]; 0.29 in assay [9]; 0.511 in [10]; 0.608 in assay [11]. Besides, the composite z-score in assay [12] is 0.807; in [13] it was 0.816; in assay [14] it was 0.973; in the assay on Lefty1, 0.537; in assay [16], 1.1. In addition, in [1], the composite Z-score was -0.128 (inactive). Also, the figures for the z-score in [15] and in assay [17] were -1.38 and -1.96 (inactive), respectively.

Consider `C=C(/C(=C/C[C@H](OC(=O)c1ccncc1)c1cccc(OCCO)c1)c1cc(C(=O)OC)ccc1OC)C(C)C`, for which the composite z-score with Albumin (Bos taurus) is -0.768; in assay [2], -0.16; in assay [3], -0.12; in assay [4], 0.47; in assay [5] it was 0.239; in assay [6] it was 0.11. Besides, the composite z-score is 1.12 with Sam68 (KHDRBS1); -1.23 in assay [7]; 0.505 in assay [8]; -0.538 in [9]; 0.101 in assay [10]; 0.72 in assay [11]. Also, the composite z-score in assay [12] is -0.188; in assay [13], -0.0075; in assay [14], 0.266; in the assay with Lefty1, 0.411; in assay [16] it was 0.844. For the same compound, the composite Z-score in assay [1] is 0.415 (inactive). The z-score in assay [15] is 2; in assay [17] it was -0.979 (inactive).

`CO[C@H]1O[C@H](CO)[C@@H](OC(=O)CCc2ccccc2)[C@@H]2OC(=O)[C@H](Cc3ccccc3)C/C=C/C[C@@H](Cc3ccccc3)C(=O)O[C@@H]12`: the composite z-score with Albumin (Bos taurus) is -0.707; in assay [2], -0.19; in assay [3] it was -0.0928; in assay [4], 0.746; in assay [5], 0.75; in assay [6] it was -0.662. Further, the composite z-score in the assay on Sam68 (KHDRBS1) is 0.506; in [7], -0.845; in [8], -1.04; in assay [9], -0.13; in assay [10] it was -0.109; in [11] it was 0.186. In addition, the composite z-score was -0.565 in assay [12]; -0.618 in assay [13]; -0.38 in [14]; -0.71 in the assay with Lefty1; -1.32 in assay [16]. Moreover, in [1], the composite Z-score was 0.508 (inactive). Moreover, the z-score in assay [15] was 1.01; in assay [17], -1.21 (inactive).

For `COCCCNC(=O)[C@@]1(C)c2ccccc2C(=O)N(Cc2cc(F)cc(C(F)(F)F)c2)[C@H]1c1ccc(CO)cc1`, the composite z-score with Albumin (Bos taurus) is -1.33; in assay [2], -0.336; in [3], -0.126; in assay [4], 0.74; in assay [5] it was 2.01; in assay [6] it was 0.346. Besides, the composite z-score in the assay with Sam68 (KHDRBS1) is 0.0363; in [7] it was -1.94; in assay [8], -0.453; in assay [9] it was -0.224; in [10], -1.01; in [11], -0.706. Moreover, the composite z-score was -1.61 in assay [12]; -1.48 in assay [13]; -0.521 in assay [14]; -1.73 in the assay on Lefty1; -1.26 in assay [16]. The composite Z-score in assay [1] was 0.0737 (inactive). Also, the z-score in assay [15] was 1.25; in assay [17] it was -1.13 (inactive).

As to `COC(=O)C(CC#Cc1ccc2c(c1)[C@]1(C(=O)N2)[C@H](C(N)=O)[C@H]2C(=O)O[C@H](c3ccccc3)[C@H](c3ccccc3)N2[C@@H]1c1ccc(O)cc1)C(=O)OC`, the composite z-score with Albumin (Bos taurus) stood at 0.201; in assay [2] it was 0.122; in assay [3], 0.0286; in [4] it was 0.803; in assay [5], 1.15; in assay [6], 0.478. For the same compound, the composite z-score in the assay with Sam68 (KHDRBS1) was -0.942; in [7], -1.33; in assay [8] it was -1.92; in assay [9], 0.62; in assay [10] it was -0.328; in assay [11], 0.418. Also, the composite z-score is -1.59 in assay [12]; -0.919 in assay [13]; -0.292 in [14]; -0.861 in the assay with Lefty1; -0.3 in assay [16]. Besides, the composite Z-score in [1] is 0.0742 (inactive). Besides, the z-score was -1.07 in assay [15] and -1.43 (inactive) in assay [17].
